# According to PubChem BioAssay AID1159580 (chemical genetic matrix, 2015):
# “And” between values parts separate entries of the source, which are not always exact repeats. Equal entries are not always repeated. In all, about 5,500 compounds went through this assay and about 2,000 (36%) were called active. Not shown: some 18% with an inconclusive outcome. Some of the results follow. Values without a mark were called inactive. Rule as the data show it: active = normalized growth mostly below about 0.91 (no sharp cut-off); inconclusive = no clear call, values can overlap the other calls; inactive = mostly above about 0.92.
# Experiment: chemical genetic growth profiling, strain panel (AID 1159580);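 also: tested at 20 µM; growth read once vehicle control cultures reached saturation at 30 °C; 1 = growth at the plate median or of vehicle wells; lower values mean less growth of the strain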
# Conditions: S. cerevisiae deletion strains, growth OD
smiles,measurement,setting,value
CC1(C)C(=O)C=C[C@@]2(C)C1=C(O)C(=O)[C@]1(C)C2CC[C@@]2(C)[C@H](c3ccoc3)C[C@H]3O[C@]321 (stereo not given in full),normalized growth,"locus YAL021C, strain ccr4, hits give low values",0.995
same,normalized growth,"locus YAL026C, strain drs2, hits give low values",0.893 (active)
same,normalized growth,"locus YAL030W, strain snc1, hits give low values",0.96
same,normalized growth,"locus YBL061C, strain skt5, hits give low values",0.884 (active)
same,normalized growth,"locus YBR009C, strain hhf1, hits give low values",0.672 (active)
same,normalized growth,"locus YBR021W, strain FUR4, hits give low values",0.996
same,normalized growth,"locus YBR023C, strain chs3, hits give low values",0.908 (active)
same,normalized growth,"locus YBR171W, strain sec66, hits give low values",0.916
same,normalized growth,"locus YBR229C, strain ROT2, hits give low values",0.923
same,normalized growth,"locus YBR231C, strain swc5, hits give low values",0.901 (active)
same,normalized growth,"locus YBR279W, strain paf1, hits give low values",0.908 (active)
same,normalized growth,"locus YCL011C, strain gbp2, hits give low values",0.827 (active)
same,normalized growth,"locus YCL016C, strain dcc1, hits give low values",0.901 (active)
same,normalized growth,"locus YCL029C, strain bik1, hits give low values",0.879 (active)
same,normalized growth,"locus YCL061C, strain MRC1, hits give low values",0.897 (active)
same,normalized growth,"locus YCL069W, strain vba3, hits give low values",0.959
same,normalized growth,"locus YCR088W, strain abp1, hits give low values",0.962
same,normalized growth,"locus YDL005C, strain med2, hits give low values",0.957
same,normalized growth,"locus YDL035C, strain GPR1, hits give low values",0.641 (active)
same,normalized growth,"locus YDL040C, strain nat1, hits give low values",0.957
same,normalized growth,"locus YDL074C, strain BRE1, hits give low values",0.377 (active)
same,normalized growth,"locus YDL101C, strain DUN1, hits give low values",0.786 (active)
same,normalized growth,"locus YDL134C, strain PPH21, hits give low values",0.608 (active)
same,normalized growth,"locus YDL185W, strain tfp1, hits give low values",0.955
same,normalized growth,"locus YDL192W, strain arf1, hits give low values",0.743 (active)
same,normalized growth,"locus YDR001C, strain nth1, hits give low values",0.967
same,normalized growth,"locus YDR069C, strain doa4, hits give low values",0.99
same,normalized growth,"locus YDR101C, strain arx1, hits give low values",0.843 (active)
same,normalized growth,"locus YDR137W, strain rgp1, hits give low values",0.602 (active)
same,normalized growth,"locus YDR159W, strain sac3, hits give low values",0.549 (active)
same,normalized growth,"locus YDR162C, strain NBP2, hits give low values",0.226 (active)
same,normalized growth,"locus YDR195W, strain ref2",0.785 (active)
same,normalized growth,"locus YDR297W, strain sur2, hits give low values",0.869 (active)
same,normalized growth,"locus YDR318W, strain mcm21, hits give low values",0.762 (active)
same,normalized growth,"locus YDR334W, strain swr1, hits give low values",0.965
same,normalized growth,"locus YDR335W, strain msn5, hits give low values",0.969
same,normalized growth,"locus YDR388W, hits give low values",0.982
same,normalized growth,"locus YDR392W, strain spt3, hits give low values",0.219 (active)
same,normalized growth,"locus YDR502C, strain sam2, hits give low values",0.833 (active)
same,normalized growth,"locus YEL003W, strain gim4, hits give low values",0.851 (active)
same,normalized growth,"locus YEL037C, strain rad23, hits give low values",0.966
same,normalized growth,"locus YEL061C, strain CIN8 (second series), hits give low values",0.95
same,normalized growth,"locus YER015W, strain faa2, hits give low values",0.902 (active)
same,normalized growth,"locus YER016W, strain bim1, hits give low values",0.934
same,normalized growth,"locus YER110C, hits give low values",0.978
same,normalized growth,"locus YER111C, strain swi4, hits give low values",0.925
same,normalized growth,"locus YER155C, strain BEM2 (second series), hits give low values",0.814 (active)
same,normalized growth,"locus YER155C, strain BEM2, hits give low values",0.57 (active)
same,normalized growth,"locus YER167W, strain BCK2, hits give low values",0.768 (active)
same,normalized growth,"locus YFR010W, strain ubp6, hits give low values",0.95
same,normalized growth,"locus YGL078C, strain dbp3, hits give low values",0.934
same,normalized growth,"locus YGL086W, strain mad1, hits give low values",0.767 (active)
same,normalized growth,"locus YGL167C, strain pmr1, hits give low values",0.954
same,normalized growth,"locus YGL173C, strain kem1, hits give low values",0.872 (active)
same,normalized growth,"locus YGL227W, strain vid30, hits give low values",0.949
same,normalized growth,"locus YGL240W, strain doc1, hits give low values",0.916
same,normalized growth,"locus YGL248W, strain PDE1, hits give low values",0.766 (active)
same,normalized growth,"locus YGL253W, strain hxk2, hits give low values",0.871 (active)
same,normalized growth,"locus YGR078C, strain PAC10, hits give low values",0.513 (active)
same,normalized growth,"locus YGR135W, strain pre9, hits give low values",0.854 (active)
same,normalized growth,"locus YGR252W, strain gcn5, hits give low values",0.734 (active)
same,normalized growth,"locus YHR013C, strain ard1, hits give low values",0.842 (active)
same,normalized growth,"locus YHR027C, strain rpn1, hits give low values",0.917 (active)
same,normalized growth,"locus YHR030C, strain SLT2, hits give low values",0.697 (active) and 0.536 (active)
same,normalized growth,"locus YHR079C, strain IRE1 (second series), hits give low values",0.972
same,normalized growth,"locus YHR079C, strain IRE1, hits give low values",0.821 (active)
same,normalized growth,"locus YHR094C, strain hxt1, hits give low values",0.975
same,normalized growth,"locus YHR129C, strain ARP1, hits give low values",0.613 (active)
same,normalized growth,"locus YHR142W, strain chs7, hits give low values",0.8 (active)
same,normalized growth,"locus YHR200W, strain rpn10, hits give low values",0.951
same,normalized growth,"locus YIL066C, strain RNR3, hits give low values",0.381 (active)
same,normalized growth,"locus YIL073C, strain SPO22, hits give low values",0.868
same,normalized growth,"locus YIL125W, strain kgd1, hits give low values",0.928 (active)
same,normalized growth,"locus YIR030C, strain dcg1, hits give low values",0.907 (active)
same,normalized growth,"locus YJL092W, strain hpr5, hits give low values",0.961
same,normalized growth,"locus YJL095W, strain BCK1 (second series), hits give low values",0.777 (active)
same,normalized growth,"locus YJL095W, strain BCK1, hits give low values",0.363 (active) and 0.62 (active)
same,normalized growth,"locus YJL115W, strain asf1, hits give low values",0.969
same,normalized growth,"locus YJL129C, strain trk1, hits give low values",0.776 (active)
same,normalized growth,"locus YJL134W, strain LCB3, hits give low values",0.966
same,normalized growth,"locus YJL154C, strain vps35, hits give low values",0.977
same,normalized growth,"locus YJL164C, strain tpk1, hits give low values",0.838 (active)
same,normalized growth,"locus YJL166W, strain qcr8, hits give low values",0.748 (active)
same,normalized growth,"locus YJL168C, strain set2, hits give low values",0.985
same,normalized growth,"locus YJL187C, strain SWE1 (second series), hits give low values",0.808 (active)
